LmPK inh = blocks Leishmania mexicana pyruvate kinase activity; AID 1721; Q27686; purified LmPK, Kinase-Glo ATP luminescence, 1 h; hit rate 0.37% among 290,000; Potency, µM (highest dose often 57.5 µM), for the others: at the top dose activity change, negative = inhibition, usual class: inhibitors
Target sequence (Q27686 whole entry, looked up): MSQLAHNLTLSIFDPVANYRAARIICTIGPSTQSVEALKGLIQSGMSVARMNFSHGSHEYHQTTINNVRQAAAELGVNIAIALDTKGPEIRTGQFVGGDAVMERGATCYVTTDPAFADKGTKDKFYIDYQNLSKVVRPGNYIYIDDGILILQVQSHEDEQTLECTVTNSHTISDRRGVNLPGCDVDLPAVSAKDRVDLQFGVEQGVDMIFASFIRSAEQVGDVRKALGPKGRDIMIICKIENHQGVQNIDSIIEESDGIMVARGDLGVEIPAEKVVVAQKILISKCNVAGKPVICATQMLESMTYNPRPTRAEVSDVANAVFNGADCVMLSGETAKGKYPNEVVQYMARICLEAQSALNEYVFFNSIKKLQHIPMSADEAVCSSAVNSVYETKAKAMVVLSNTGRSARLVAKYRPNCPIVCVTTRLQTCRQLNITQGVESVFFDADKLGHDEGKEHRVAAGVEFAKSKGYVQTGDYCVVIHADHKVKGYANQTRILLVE
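Purified LmPK (0.1 nM) converted ADP (0.1 mM) to ATP with PEP (0.5 mM) in imidazole buffer pH 7.2 with KCl and MgCl2, 1 h at room temperature. ATP was read by Kinase-Glo luminescence; data normalized to uninhibited and no-enzyme controls.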
Giardia FBPA inh = blocks Giardia fructose-bisphosphate aldolase activity. purified Giardia FBPA. hit rate 0.71% among 290,000. AID 2451. Potency, µM (top dose mostly 59.6 µM), for inactives: at the highest dose activity, negative = inhibition, most hits filed as inhibitors. A8B2U2; further: nearly all actives have a fitted effect of over 55% in size
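Giardia FBPA (40 nM reagent) was preincubated 10 min at RT with compound (up to 57.5 uM final), then substrate plus GAPDH/TPI/NAD/arsenate coupling system with diaphorase/resazurin was added; resorufin fluorescence (525/598 nm) was read after 20 min.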
RE007 growth inh = less growth of the S. pombe RE007 Vpr strain; hit rate 0.21% among 360,000; Potency, µM (series often up to 92.2 µM), without a hit: at the top dose activity change, negative = less growth, most hits filed as inhibitors; AID 651644; S. pombe RE007 Vpr strain, BacTiter-Glo ATP luminescence, 24 h; active means well fitted falling curve with a large enough effect; inconclusive means small, poorly fitted or top-dose-only effect; inactive means no such curve, though single readings can be large or run the other way; further: nearly all actives have a fitted effect of over 50% in size
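Fission yeast strain RE007, carrying one chromosomally integrated HIV-1 vpr copy, was seeded at OD 0.01 in PMG+AL medium with 23 nL pinned compound. After 24 h at 30 °C and 99% humidity, viability was read by BacTiter-Glo luminescence.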
Tb PYK inh = T. brucei pyruvate kinase inhibition; TbPYK enzyme, Kinase-Glo Plus ATP luminescence, 45 min; Potency, µM (series often up to 76.8 µM), without a hit: top-dose activity, negative = inhibition, hits mostly inhibitors; hit rate 0.12% among 410,000; further: nearly all actives have a fitted effect of over 50% in size
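Assay buffer: 50 mM TEA pH 7.2, 100 mM KCl, 10 mM MgCl2, 0.05% BSA, 0.01% Tween-20. Pyruvate kinase from T. brucei plus substrate met compound, then ADP (130 uM final). Luminescence was read post 45 min RT.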
Sm TGR block = S. mansoni TGR enzyme inhibition | Q962Y6 | purified TGR, DTNB reduction, TNB absorbance 405 nm | hit rate 3% among 360,000 | Potency, µM (top dose mostly 114 µM), without a hit: at the top dose activity change, negative = inhibition, most hits filed as inhibitors; further: nearly all actives have a fitted effect of over 60% in size
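First, TGR (20 nM dispensed) and NADPH were mixed with compound. Second, a 15 min room-temperature incubation followed. Third, further NADPH and then DTNB were added to start the reaction. Finally, TNB absorbance was monitored kinetically.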
* marks the source's active call; other numbers are inactive results. In the library only some 3.3% were active in any assay of this set; here they are far more common. Unless noted, the call rests on the fitted dose curve; in most records, active means well fitted curve in the direction sought with a large enough effect; inconclusive means small, poorly fitted or top-dose-only effect, or another doubt; inactive means no such curve, though single readings can be large; an effect the other way counts as inactive or inconclusive. On the % scale 0 is the no-effect control and ±100 the full control effect; potency means the concentration at half of the fitted maximal effect.

`CC1(C)CC(=O)C2=C(C1)c1c(ccc3ccccc13)NC2c1ccco1` (configuration not stated) gave LmPK inh 10%, Giardia FBPA inh -8%, RE007 growth inh -1%, Tb PYK inh 3% and Sm TGR block 45µM*.
Cc1ccc(N2C(=O)c3ccccc3C2C(=O)c2ccc(C)c(C)c2O)cc1 (configuration not stated) was read as LmPK inh 12%, Giardia FBPA inh -23%, RE007 growth inh 3%, Tb PYK inh -8% and Sm TGR block 4.5µM*.
For CCc1nnc(NC(=O)c2ccc(S(=O)(=O)N3CCCC3)cc2)s1 the results were LmPK inh 3%, Giardia FBPA inh 2%, RE007 growth inh -12%, Tb PYK inh -5% and Sm TGR block 1%.
`CCCn1c(SCC(=O)N2CCCc3ccccc32)nnc1-c1ccco1` gave LmPK inh 4%, Giardia FBPA inh 1%, RE007 growth inh 1%, Tb PYK inh -9% and Sm TGR block inconclusive.
Screening CCOc1ccc2nc(/N=C/c3c(C)[nH]n(-c4ccc(C)cc4)c3=O)sc2c1 returned LmPK inh 14µM*, Giardia FBPA inh 21%, RE007 growth inh 13µM*, Tb PYK inh -33% and Sm TGR block 3%.
`CC(C)(C)C#CC(CCc1ccccc1)OS(N)(=O)=O` (configuration not stated) gave LmPK inh 10%, Giardia FBPA inh -17% and Sm TGR block 28µM*.
COc1ccc2c(c1)SC1=NCCS(=O)(=O)N12 was read as LmPK inh 6%, Giardia FBPA inh -1%, RE007 growth inh -2%, Tb PYK inh -22% and Sm TGR block 1%.
COc1cc(CN2CCC(C(=O)N3CCN(c4ccccc4F)CC3)CC2)cc(OC)c1O was read as LmPK inh 1%, Giardia FBPA inh inconclusive, RE007 growth inh 5%, Tb PYK inh -3% and Sm TGR block inconclusive.
O=C(CCCc1ccccc1)Nc1ccnn1C1CCN(Cc2ccccc2F)CC1 was read as LmPK inh -1%, RE007 growth inh -23%, Tb PYK inh 2% and Sm TGR block 4%.
`O=C(N/N=C/c1ccc(O)cc1O)C1CC1` gave RE007 growth inh 2% and Tb PYK inh 1%.
`O=C(CNC(=S)NC(=O)c1ccc(Cl)cc1)c1ccccc1` gave LmPK inh 2%, Giardia FBPA inh 2%, RE007 growth inh -3%, Tb PYK inh -5% and Sm TGR block 5%.
For CC(C)c1ccc2nc(NC(=O)C3CC3)sc2c1 the results were LmPK inh -3%, Giardia FBPA inh -7%, RE007 growth inh -12%, Tb PYK inh 3% and Sm TGR block -8%.
`CCNC(=S)Nc1ccc2c(c1)c(=O)n(C)n2-c1cc(C)cc(C)c1` gave RE007 growth inh -10% and Tb PYK inh -3%.
`COc1ccc(OC)c(NC(=O)CSc2ccc(-c3cccs3)nn2)c1` gave Tb PYK inh inconclusive and Sm TGR block 8%.
`CCOC(=O)N1CCC(NS(=O)(=O)c2ccc(C)c(Cl)c2)CC1` gave LmPK inh 2%, Giardia FBPA inh 6%, RE007 growth inh 28%, Tb PYK inh 0% and Sm TGR block 11%.
Screening CC(C)(C)c1ccc(OCC(=O)NCc2ccco2)c(Br)c1 returned LmPK inh -11%, Giardia FBPA inh -1%, RE007 growth inh inconclusive, Tb PYK inh 0% and Sm TGR block 10µM*.
`CC(/C=C/C=C/c1ccccc1)=N\NC(=O)c1cccnc1` gave LmPK inh 1%, Giardia FBPA inh -11%, RE007 growth inh -9%, Tb PYK inh 6% and Sm TGR block inconclusive.
For CSc1ccc(CNC(=O)c2c(C)noc2C)s1 the results were LmPK inh -1%, Giardia FBPA inh 6%, RE007 growth inh -17%, Tb PYK inh -2% and Sm TGR block 0%.
Cc1cccc(C)c1NC(=S)NCCc1ccc(O)c(O)c1 was read as LmPK inh 4%, Giardia FBPA inh inconclusive, RE007 growth inh -2%, Tb PYK inh -3% and Sm TGR block 7.9µM*.
COc1ccc(N2C(=O)/C(=C/c3ccc(OC)c(OC)c3)C(=O)NC2=S)cc1 was read as LmPK inh 1%, Giardia FBPA inh inconclusive, RE007 growth inh 20%, Tb PYK inh inconclusive and Sm TGR block 10µM*.
`O=C(CCS(=O)(=O)c1ccccc1)N(Cc1cccnc1)c1nc2c(Cl)cccc2s1` gave Tb PYK inh 2% and Sm TGR block 1.6µM*.
For CCn1c(SCC(=O)N2CCc3ccccc32)nnc1-c1ccco1 the results were LmPK inh -2%, Giardia FBPA inh -18%, RE007 growth inh -11%, Tb PYK inh 2% and Sm TGR block -28%.
`O=S(=O)(c1ccccc1)c1nc(-c2ccco2)oc1NCc1ccccc1` gave LmPK inh 4%, Giardia FBPA inh -17%, RE007 growth inh -15%, Tb PYK inh 0% and Sm TGR block 35µM*.
For CC(C)c1ccc2oc3nc(N)c(C(=O)O)cc3c(=O)c2c1 the results were LmPK inh 7.1µM*, Giardia FBPA inh inconclusive, Tb PYK inh inconclusive and Sm TGR block 5%.
For NC(=O)N/N=C/C=C/c1ccccc1 the results were LmPK inh -1%, Giardia FBPA inh 3%, RE007 growth inh 7% and Tb PYK inh 1%.
`O=[N+]([O-])c1cccnc1N1CCN(Cc2ccc3c(c2)OCO3)CC1` gave LmPK inh -14%, Giardia FBPA inh inconclusive, RE007 growth inh -1%, Tb PYK inh -1% and Sm TGR block 4%.
